Assay results from the supplement of paper PMC7411054.
Structures can show the parent of a compound that is named as a salt.

Tests used:
Assay in all cases: phenotypically active (imaging signature differs from DMSO and reproducible) at any of 0.3-9 uM (binary (1 = active, 0 = inactive)); higher = active
Settings in all cases: treatment time: 24 h
[1] = tested on: A549-ACTB-RAB5A
Procedure, shortened: (§1)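 Each of fifteen gene-edited A549, HepG2 and WPMY1 reporter lines, marked with BFP for segmentation and GFP and RFP/FusionRed, was treated in four wells at 0.3, 1, 3 or 9 µM for 24 h prior to live imaging. Normalisation of per-well live-cell features used solvent control wells. Deviation needed ≥3 of 4 wells beyond the 95th percentile of control Euclidean distances, and reproducibility needed a median replicate Pearson correlation above the 95th percentile of non-replicates. Both were required for phenotypic activity.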

[2] = tested on: A549-CANX-COX4
Procedure, shortened: as §1

[3] = tested on: A549-GM130-SQSTM1
Procedure, shortened: as §1

[4] = tested on: A549-TP53BP1-CLTA
Procedure, shortened: as §1

[5] = tested on: A549-TUBA1B-RELA
Procedure, shortened: as §1

[6] = tested on: HepG2-ACTB-RAB5A
Procedure, shortened: as §1

[7] = tested on: HepG2-CANX-COX4
Procedure, shortened: as §1

[8] = tested on: HepG2-GM130-SQSTM1
Procedure, shortened: as §1

[9] = tested on: HepG2-TP53BP1-CLTA
Procedure, shortened: as §1

[10] = tested on: HepG2-TUBA1B-RELA
Procedure, shortened: as §1

[11] = tested on: WPMY1-ACTB-RAB5A
Procedure, shortened: as §1

[12] = tested on: WPMY1-CANX-COX4
Procedure, shortened: as §1

[13] = tested on: WPMY1-GM130-SQSTM1
Procedure, shortened: as §1

[14] = tested on: WPMY1-TP53BP1-CLTA
Procedure, shortened: as §1

[15] = tested on: WPMY1-TUBA1B-RELA
Procedure, shortened: as §1

Measured: phenotypically active

CCC(CC)(NC(=O)C(C)C)C(=O)N[C@@H](CCCNC(=N)N)C(=O)NC1(C(=O)NC(c2ccc(F)cc2)c2ccc(F)cc2)CCCC1
inactive: [1] 0 | [2] 0 | [3] 0 | [4] 0 | [5] 0 | [6] 0 | [7] 0 | [8] 0 | [9] 0 | [10] 0 | [11] 0 | [12] 0 | [13] 0 | [14] 0 | [15] 0

Nc1ncnc2c1cnn2-c1ccccc1
inactive: [1] 0 | [2] 0 | [3] 0 | [4] 0 | [5] 0 | [6] 0 | [7] 0 | [8] 0 | [9] 0 | [10] 0 | [11] 0 | [12] 0 | [13] 0 | [14] 0 | [15] 0

NS(=O)(=O)c1cc(C2(O)NC(=O)c3ccccc32)ccc1Cl (stereo not given) [chlorthalidone]
inactive: [1] 0 | [2] 0 | [3] 0 | [4] 0 | [5] 0 | [6] 0 | [7] 0 | [8] 0 | [9] 0 | [10] 0 | [11] 0 | [12] 0 | [13] 0 | [14] 0 | [15] 0

N#Cc1ccc(C(c2ccc(C#N)cc2)n2cncn2)cc1 [Letrozole]
inactive: [1] 0 | [2] 0 | [3] 0 | [4] 0 | [5] 0 | [6] 0 | [7] 0 | [8] 0 | [9] 0 | [10] 0 | [11] 0 | [12] 0 | [13] 0 | [14] 0 | [15] 0

Cn1cccc1/C=C1\C(=O)NC(=O)c2ccccc21
inactive: [1] 0 | [2] 0 | [3] 0 | [4] 0 | [5] 0 | [6] 0 | [7] 0 | [8] 0 | [9] 0 | [10] 0 | [11] 0 | [12] 0 | [13] 0 | [14] 0 | [15] 0

COC(=O)c1c(C)cc(OC(=O)c2c(C)cc(O)c(C=O)c2O)c(C)c1O [Atranorin]
inactive: [1] 0 | [2] 0 | [3] 0 | [4] 0 | [5] 0 | [6] 0 | [7] 0 | [8] 0 | [9] 0 | [10] 0 | [11] 0 | [12] 0 | [13] 0 | [14] 0 | [15] 0

CC1=CC(=O)C2=C(C)CC[C@@H]3[C@H](OC(=O)[C@H]3C)[C@@H]12 [Leucomisine]
inactive: [1] 0 | [2] 0 | [3] 0 | [4] 0 | [5] 0 | [6] 0 | [7] 0 | [8] 0 | [9] 0 | [10] 0 | [11] 0 | [12] 0 | [13] 0 | [14] 0 | [15] 0

O=C(/C=C/c1ccc(O)c(O)c1)O[C@@H]1C[C@](O)(C(=O)O)C[C@@H](O)[C@H]1O [Chlorogenic acid]
inactive: [1] 0 | [2] 0 | [3] 0 | [4] 0 | [5] 0 | [6] 0 | [7] 0 | [8] 0 | [9] 0 | [10] 0 | [11] 0 | [12] 0 | [13] 0 | [14] 0 | [15] 0

CCCCCN(C)CCC(O)(P(=O)(O)O)P(=O)(O)O [ibandronate]
inactive: [1] 0 | [2] 0 | [3] 0 | [4] 0 | [5] 0 | [6] 0 | [7] 0 | [8] 0 | [9] 0 | [10] 0 | [11] 0 | [12] 0 | [13] 0 | [14] 0 | [15] 0

FC(F)OC(F)C(F)(F)F (stereo not given) [desflurane]
inactive: [1] 0 | [2] 0 | [3] 0 | [4] 0 | [5] 0 | [6] 0 | [7] 0 | [8] 0 | [9] 0 | [10] 0 | [11] 0 | [12] 0 | [13] 0 | [14] 0 | [15] 0

Cc1ccccc1Sc1ccc(/C=C2/SC(=S)NC2=O)cc1[N+](=O)[O-]
inactive: [1] 0 | [2] 0 | [3] 0 | [4] 0 | [5] 0 | [6] 0 | [7] 0 | [8] 0 | [9] 0 | [10] 0 | [11] 0 | [12] 0 | [13] 0 | [14] 0 | [15] 0

COc1ccc(-c2noc(CSc3nnc(C)n3-c3ccc(OC)cc3)n2)cc1
inactive: [1] 0 | [2] 0 | [3] 0 | [4] 0 | [5] 0 | [6] 0 | [7] 0 | [8] 0 | [9] 0 | [10] 0 | [11] 0 | [12] 0 | [13] 0 | [14] 0 | [15] 0

NC1=NCC2c3ccccc3Cc3ccccc3N12 (stereo not given) [epinastine]
inactive: [1] 0 | [2] 0 | [3] 0 | [4] 0 | [5] 0 | [6] 0 | [7] 0 | [8] 0 | [9] 0 | [10] 0 | [11] 0 | [12] 0 | [13] 0 | [14] 0 | [15] 0

CC(C)(C)NC[C@H](O)COc1cccc2c1CCCC2=O [levobunolol]
inactive: [1] 0 | [2] 0 | [3] 0 | [4] 0 | [5] 0 | [6] 0 | [7] 0 | [8] 0 | [9] 0 | [10] 0 | [11] 0 | [12] 0 | [13] 0 | [14] 0 | [15] 0

COc1ccc2c3c([nH]c2c1)[C@H]1C[C@H]2[C@H](C[C@@H](O)[C@H](OC)[C@H]2C(=O)O)CN1CC3 [Reserpinic acid hydrochloride]
inactive: [1] 0 | [2] 0 | [3] 0 | [4] 0 | [5] 0 | [6] 0 | [7] 0 | [8] 0 | [9] 0 | [10] 0 | [11] 0 | [12] 0 | [13] 0 | [14] 0 | [15] 0

COC(=O)c1sccc1S(=O)(=O)Nc1ccc(Nc2ccccc2)cc1OC
inactive: [1] 0 | [2] 0 | [3] 0 | [4] 0 | [5] 0 | [6] 0 | [7] 0 | [8] 0 | [9] 0 | [10] 0 | [11] 0 | [12] 0 | [13] 0 | [14] 0 | [15] 0

Nc1cc(-c2ccncc2)c[nH]c1=O [amrinone]
inactive: [1] 0 | [2] 0 | [3] 0 | [4] 0 | [5] 0 | [6] 0 | [7] 0 | [8] 0 | [9] 0 | [10] 0 | [11] 0 | [12] 0 | [13] 0 | [14] 0 | [15] 0

NC(=O)c1cccc(-c2cccc(OC(=O)NC3CCCCC3)c2)c1
inactive: [1] 0 | [2] 0 | [3] 0 | [4] 0 | [5] 0 | [6] 0 | [7] 0 | [8] 0 | [9] 0 | [10] 0 | [11] 0 | [12] 0 | [13] 0 | [14] 0 | [15] 0

Oc1cc(O)c2c(c1)O[C@H](c1ccc(O)c(O)c1)[C@@H](O)C2 [Epicatechin-(-)]
inactive: [1] 0 | [2] 0 | [3] 0 | [4] 0 | [5] 0 | [6] 0 | [7] 0 | [8] 0 | [9] 0 | [10] 0 | [11] 0 | [12] 0 | [13] 0 | [14] 0 | [15] 0

C[N+](C)(C)CC[N+]1(C)Cc2c(Cl)c(Cl)c(Cl)c(Cl)c2C1 [Chlorisondamine diiodide]
inactive: [1] 0 | [2] 0 | [3] 0 | [4] 0 | [5] 0 | [6] 0 | [7] 0 | [8] 0 | [9] 0 | [10] 0 | [11] 0 | [12] 0 | [13] 0 | [14] 0 | [15] 0

CN([C@H]1c2cc(OCCCC(F)(F)F)ccc2OC(C)(C)[C@@H]1O)S(C)(=O)=O
inactive: [1] 0 | [2] 0 | [3] 0 | [4] 0 | [5] 0 | [6] 0 | [7] 0 | [8] 0 | [9] 0 | [10] 0 | [11] 0 | [12] 0 | [13] 0 | [14] 0 | [15] 0

NC[C@H](O)c1ccc(O)c(O)c1 [norepinephrine]
inactive: [1] 0 | [2] 0 | [3] 0 | [4] 0 | [5] 0 | [6] 0 | [7] 0 | [8] 0 | [9] 0 | [10] 0 | [11] 0 | [12] 0 | [13] 0 | [14] 0 | [15] 0

CC(C)NCC(O)c1ccc(NS(C)(=O)=O)cc1 (stereo not given) [sotalol]
inactive: [1] 0 | [2] 0 | [3] 0 | [4] 0 | [5] 0 | [6] 0 | [7] 0 | [8] 0 | [9] 0 | [10] 0 | [11] 0 | [12] 0 | [13] 0 | [14] 0 | [15] 0

COc1ccc(C2=N[C@H](c3ccc(Cl)cc3)[C@H](c3ccc(Cl)cc3)N2C(=O)N2CCNC(=O)C2)c(OC(C)C)c1 [Nutlin-3]
inactive: [1] 0 | [2] 0 | [3] 0 | [4] 0 | [5] 0 | [6] 0 | [7] 0 | [8] 0 | [9] 0 | [10] 0 | [11] 0 | [12] 0 | [13] 0 | [14] 0 | [15] 0
